Experimental data as given in PubChem BioAssay AID651814 (National Center for Advancing Translational Sciences (NCATS), 2012).
About 590 (28%) of roughly 2,100 compounds were called active. Another 42% or so got no clear call; they are omitted. The call rests on the fitted dose curve; in most records, active means well fitted inhibition curve with a large enough effect; inconclusive means small, poorly fitted or top-dose-only effect; inactive means flat fitted curve, though single readings scatter. The list shows a part of the results.
Further: nearly all actives have a fitted effect of over 70% in size.
Potency means the concentration at half of the fitted maximal effect.
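Wherever max response is given: % of control where 0% means no effect; active compounds raise eYFP fluorescence by blocking Vif-driven A3F loss.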

These compounds were tested against DNA dC->dU-editing enzyme APOBEC-3F (Homo sapiens) (UniProt Q8IUX4) (assay: qHTS for inhibitors of Vif-A3F interactions: Cherry picks). Conditions: HeLa A3F-eYFP + Vif (tagged APOBEC3F with the HIV-1 protein that degrades it), eYFP fluorescence, 24 h.
Sequence of DNA dC->dU-editing enzyme APOBEC-3F (Homo sapiens) (Q8IUX4 whole entry, looked up): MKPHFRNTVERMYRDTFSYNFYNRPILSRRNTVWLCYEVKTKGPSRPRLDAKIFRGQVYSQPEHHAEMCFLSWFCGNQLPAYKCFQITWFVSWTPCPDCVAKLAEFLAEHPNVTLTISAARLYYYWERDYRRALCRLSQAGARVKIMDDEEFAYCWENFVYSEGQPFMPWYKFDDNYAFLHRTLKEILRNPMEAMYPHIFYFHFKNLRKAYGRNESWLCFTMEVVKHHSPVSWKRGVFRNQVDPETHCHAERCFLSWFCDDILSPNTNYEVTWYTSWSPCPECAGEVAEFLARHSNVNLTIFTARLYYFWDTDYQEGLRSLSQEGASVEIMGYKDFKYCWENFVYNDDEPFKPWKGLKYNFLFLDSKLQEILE
Procedure, shortened: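 HeLa cells stably expressing A3F-eYFP plus Vif, cultured overnight, then exposed to compounds at several concentrations for 24 h at 37 deg C. Reduced Vif-driven degradation read as rising eYFP fluorescence (488 nm ex/500-530 nm em) by laser-scanning cytometry; MG132 as positive control.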
In the case of `N#Cc1c(Nc2ccccc2)[n+]([O-])c2ccc(Cl)cc2[n+]1[O-]`, the max response is reported as -2.22% (inactive).
`Oc1ccc(C=NNC(=S)Nc2ccc(F)cc2)c(O)c1` was tested, and the max response was -2.9% (inactive).
`S=C(NN=Cc1ccccn1)Nc1ccccn1` was tested, and the max response was 1.89% (inactive).
In the case of `Clc1ccc(/C=N/NC2=Nc3cccc4cccc2c34)cc1`, the Potency is reported as 14.6 µM (active).
In the case of `Cc1csc(NC(=O)CCC(=O)N(CC(=O)NC2CCCC2)Cc2ccccc2)n1`, the max response is reported as 0.176% (inactive).
With `COc1ccc(C2CC(c3ccncc3)=NN2c2ccc(S(N)(=O)=O)cc2)cc1` (stereo not given) the Potency was 16.4 µM (active).
With `CCS(=O)(=O)N1N=C(c2ccc(C)cc2)CC1c1cc2ccc(OC)cc2nc1Cl` (stereo not given) the max response was -11.9% (inactive).
`Cc1ccc2c(/C=C/c3c[nH]c4ccccc34)ccnc2c1C` was tested, and the Potency was 14.6 µM (active).
In the case of `C(=Cc1c[nH]c2ccccc12)c1nccc2ccccc12`, the Potency is reported as 20.6 µM (active).
`C(=C\c1c[nH]c2ccccc12)/c1nccc2ccccc12` was tested, and the Potency was 10.3 µM (active).
`c1ccc2c(c1)nc(N1CCOCC1)c1nnnn12` was tested, and the max response was -7.94% (inactive).
For `CCOC(=O)CCc1ccc(NC(=O)/C=C/c2ccc([N+](=O)[O-])o2)cc1`, the Potency was 8.2 µM (active).
For `N#CCc1ccc(NC(=O)/C=C/c2ccc([N+](=O)[O-])o2)cc1`, the Potency was 4.11 µM (active).
With `COC(=O)c1sc(NC(=O)c2ccc([N+](=O)[O-])o2)c(C#N)c1C` the max response was -29.9% (inactive).
With `O=C(Nc1ncccn1)c1ccc([N+](=O)[O-])o1` the max response was -18.8% (inactive).
With `Nc1ccccc1C=C1Cc2ccccc2C1=O` the Potency was 11.6 µM (active).
With `CCN1C/C(=C/c2cccc([N+](=O)[O-])c2)C(=O)/C(=C/c2cccc([N+](=O)[O-])c2)C1` the max response was -17.2% (inactive).
With `O=C1C(=Cc2ccccc2[N+](=O)[O-])Cc2ccccc21` the Potency was 18.4 µM (active).
In the case of `O=[N+]([O-])c1ccccc1C=NNC(=S)NN=Cc1ccccc1[N+](=O)[O-]`, the max response is reported as -27.9% (inactive).
`CC(NC(=S)Nc1cccc(C(F)(F)F)c1)C(C)(C)C` (stereo not given) was tested, and the max response was 1.09% (inactive).
With `Cc1[nH][nH]c(=O)c1C(c1c(C)[nH][nH]c1=O)c1cn(Cc2ccccc2Cl)c2ccccc12` the max response was -24.8% (inactive).
For `COc1cc(/C=C(\C#N)c2nc3ccc(C)cc3[nH]2)ccc1OC(C)C`, the Potency was 20.6 µM (active).
For `Cc1ccc2nc(/C(C#N)=C/c3ccc(O)c(O)c3)[nH]c2c1`, the Potency was 15.8 µM (active).
With `C=CCNC(=S)N/N=C/c1ccc(C)cc1C` the max response was -2.08% (inactive).
With `Cc1[nH]c2ccccc2c1/C=N/Nc1ccc([N+](=O)[O-])cc1` the Potency was 18.4 µM (active).
For `O=[N+]([O-])c1ccc(N/N=C/c2c[nH]c3ccccc23)cc1`, the Potency was 14.6 µM (active).
`COc1ccccc1NS(=O)(=O)c1cc([N+](=O)[O-])ccc1N/N=C/c1c[nH]c2ccccc12` was tested, and the Potency was 13 µM (active).
In the case of `CCN(CC)c1ccc(NC(=O)c2ccc(=O)[nH]c2)cc1S(=O)(=O)Nc1ccccc1OC`, the max response is reported as -20.2% (inactive).
In the case of `O=C(N/N=C/c1c[nH]c2ccccc12)C1COc2ccccc2O1` (stereo not given), the max response is reported as 4.43% (inactive).
`COc1ccccc1NS(=O)(=O)c1cc([N+](=O)[O-])ccc1N/N=C/c1c(C)[nH]c2ccccc12` was tested, and the Potency was 1.98 µM (active).
